# Data published in PubChem BioAssay (NCATS).
# Inconclusive results are not listed. Entries that show only a call come without a potency. A number with no mark means an inactive call. The source made the active and inactive calls. Calls follow the shape of the dose curve; as a rule, active = well fitted curve in the direction sought with a large enough effect; inconclusive = small, poorly fitted or top-dose-only effect, or another doubt; inactive = no such curve, though single readings can be large; an effect the other way counts as inactive or inconclusive.
# Tests used:
# [1] = qHTS for Inhibitors of Plasmodium falciparum (CP250) proliferation (AID 504320); also: potency is read from the fitted curve at half-maximal effect
# Procedure, shortened: (§1)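 Erythrocytes infected with P. falciparum line (0.3% parasitemia, 2.5% hematocrit final) incubated with compounds 72 h at 37 °C, 5% CO2; SYBR Green lysis buffer added, fluorescence read next day. Normalized to 0.29 uM artemisinin and DMSO.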
# [2] = qHTS for Inhibitors of Plasmodium falciparum (7G8) proliferation (AID 504316); also: nearly all actives have a fitted effect of over 65% in size; also: potency is read from the fitted curve at half-maximal effect
# Procedure, shortened: as §1
# [3] = qHTS for Inhibitors of Plasmodium falciparum (HB3) proliferation (AID 504318); also: nearly all actives have a fitted effect of over 60% in size; also: potency is read from the fitted curve at half-maximal effect
# Procedure, shortened: as §1
# [4] = qHTS for Inhibitors of Plasmodium falciparum (GB4) proliferation (AID 504315); also: nearly all actives have a fitted effect of over 50% in size
# Procedure, shortened: as §1
smiles,measurement,setting,value
COC(=O)C1=C(C)N(Cc2ccccc2)C(=NCCc2cccnc2)NC1c1ccc(Br)cc1 (stereo not drawn),Potency,[1],1900 nM (active)
C[C@H]1Cc2c(-c3ccccc3)nc3c(c2CO1)CN(C(=O)NCCc1c[nH]c2ccccc12)CC3,Potency,[2],inactive
same,Potency,[3],inactive
same,Potency,[1],inactive
COC(=O)c1ccccc1S(=O)(=O)N1CCc2nc(-c3ccc(OC)cc3C)c3c(c2C1)CO[C@@H](c1ccccc1)C3,Potency,[1],inactive
COCOc1ccc(OC)cc1C(=O)C=Cc1ccc(OC)c(Br)c1,Potency,[3],1690 nM (active)
C[C@H]1Cc2c(COc3ccccc3)nc3c(c2CO1)CN(C(=O)Cc1cccs1)CC3,Potency,[4],inactive
same,Potency,[1],inactive
COc1cc2c(cc1OC)[C@@H]1O[C@](CCCCN3C(=O)c4ccccc4C3=O)(C2)OC2=C1C(=O)CCC2,Potency,[2],1690 nM (active)
same,Potency,[1],inactive
CC1(OC(=O)C2CCCC2)C(=O)C=C2C=C(c3ccsc3)N(CCc3c[nH]c4ccccc34)C=C2C1=O (stereo not drawn),Potency,[2],inactive
same,Potency,[1],inactive
CCCCS(=O)(=O)N1C2=NC(C(=O)OC)=C(C(=O)OC)[C@@H]3N(Cc4ccccc4)c4ccccc4[C@]23C[C@H]1C(=O)OC,Potency,[2],1510 nM (active)
same,Potency,[3],2390 nM (active)
CCCCCCC#C[C@@H]1C=C[C@H](OC(C)=O)[C@@H](COC(C)=O)O1,Potency,[1],inactive
C[C@H]1CC[C@H]2C(=O)N(Cc3ccccc3)C[C@H](O)CN2[C@H]1c1cccc(Br)c1,Potency,[1],inactive
CCOC(=O)OC[C@H]1O[C@H](C#Cc2ccccc2)C=C[C@H]1OC(=O)OCC,Potency,[2],1510 nM (active)
same,Potency,[1],inactive
